Assay outcomes: PubChem BioAssay, National Center for Advancing Translational Sciences (NCATS)
hNpr1 antagonist – blocks ANP-stimulated signaling of human Npr1 receptor; HEK293 hNpr1 GloSensor cGMP, ANP-stimulated luminescence; P16066; Potency, µM (top dose mostly 46.3 µM), without a hit: at the top dose activity change, negative = inhibition, hits mostly inhibitors; 76,000 compounds, 1.6% hits; AID 1347048; calls by dose curve; note: nearly all actives have a fitted effect of over 60% in size
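Compound pre-incubated 30 min at room temperature on GloSensor-loaded HEK293 cells stably carrying hNpr1 and the pGS-40F cGMP biosensor. Stimulation uses hNppA at 0.1 nM final; luminescence is taken at baseline and 20 min post-agonist.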
NIH3T3 tox – NIH 3T3 cell cytotoxicity | NIH 3T3 viability, CellTiter-Glo ATP luminescence, 48-72 h | Potency, µM (series often up to 96.7 µM), inactives show top-dose activity change, negative = cytotoxicity, hits mostly inhibitors | 94,000 compounds, 4.3% hits | AID 1345082; note: nearly all actives have a fitted effect of over 55% in size
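Viability of NIH 3T3 cells after 48 or 72 hr compound treatment at 37 °C was assessed by CellTiter-Glo, with luminescence imaged following a 10 min room-temperature step.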
Luciferase inh – inhibitors of firefly (Photinus pyralis) luciferase | AID 1347043 | Potency, µM (doses to about 115 µM), actives largely listed as inhibitors | 76,000 compounds, 2.5% hits | purified P. pyralis luciferase, luminescence, biochemical; note: nearly all actives have a fitted effect of over 65% in size
Target sequence (P08659 whole entry, looked up): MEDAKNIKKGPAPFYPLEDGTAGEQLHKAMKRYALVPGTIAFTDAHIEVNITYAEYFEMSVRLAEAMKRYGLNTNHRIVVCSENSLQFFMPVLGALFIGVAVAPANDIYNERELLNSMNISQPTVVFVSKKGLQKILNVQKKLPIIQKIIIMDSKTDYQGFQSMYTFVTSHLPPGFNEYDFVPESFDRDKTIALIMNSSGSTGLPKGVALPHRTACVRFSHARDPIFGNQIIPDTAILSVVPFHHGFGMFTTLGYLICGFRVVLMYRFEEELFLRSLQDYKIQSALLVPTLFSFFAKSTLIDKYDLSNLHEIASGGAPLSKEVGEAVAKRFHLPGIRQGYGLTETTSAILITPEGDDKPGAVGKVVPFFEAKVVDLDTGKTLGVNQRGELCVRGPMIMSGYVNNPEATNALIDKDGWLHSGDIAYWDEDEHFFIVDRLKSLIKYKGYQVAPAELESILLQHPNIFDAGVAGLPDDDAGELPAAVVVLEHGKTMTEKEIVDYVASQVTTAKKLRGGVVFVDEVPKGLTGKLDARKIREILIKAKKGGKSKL
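Cell-free enzyme assay, 10nM P. pyralis luciferase, luciferin and ATP each at 10uM. Inhibition profiled over a 6-point titration, read as luminescence.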
GPT2 inh – inhibitors of human GPT2 alanine aminotransferase | Q8TD30 | Recombinant GPT2, coupled pyruvate oxidase/HRP Amplex Red fluorescence | Potency, µM (series often up to 57.7 µM), inactives show at the highest dose activity change, negative = inhibition, actives largely listed as inhibitors | 100,000 compounds, 0.25% hits; note: nearly all actives have a fitted effect of over 60% in size
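Fluorescence of coupled pyruvate oxidase/HRP/Amplex Red system (50uM Amplex, 30 min, dark) reports pyruvate formed by GPT2. Enzyme reaction: 10ng/uL GPT2, 2mM L-alanine, 250uM a-KG, 30 min room temperature, pH 7.5; 50uM AOA control.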
HEK cytotox – HEK 293 cell cytotoxicity; HEK 293 viability, ATP luminescence (CellTiter-Glo), 48-72 h; Potency, µM (series often up to 115 µM), without a hit: at the highest dose activity change, negative = cytotoxicity, hits mostly inhibitors; 94,000 compounds, 6.6% hits; note: nearly all actives have a fitted effect of over 60% in size
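CellTiter-Glo luminescence (cellular ATP) was read after 48 or 72 hr of compound exposure at 37 degree Celsius. Cells were HEK 293 plated at 250 cells/well.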
The depositor's hits bear a star; i = inactive; ? = inconclusive; nt = no result given; [ ] = dose if it differs, or a comment. Most compounds without a hit are left out; they make up all but 10% or so of the library. Unless noted, calls come from the whole dose curve; as a rule, active = well fitted curve in the direction sought with a large enough effect; inconclusive = small, poorly fitted or top-dose-only effect, or another doubt; inactive = no such curve, though single readings can be large; an effect the other way counts as inactive or inconclusive. % is set by controls: 0 for no effect and ±100 for the full control effect; potency is the fitted concentration of half-maximal effect.

SMILES	hNpr1 antagonist	NIH3T3 tox	Luciferase inh	GPT2 inh	HEK cytotox
Cn1ccnc1CN1CCOc2cc([S+](=O)([O-])Nc3nncs3)ccc2C1	4.6%[70.6 µM]	?	i	-8.8%[88.5 µM]	4.8%[172 µM]
O=C(CC1CCCCC1)N1CC(c2nnc(-c3ccncc3)o2)C2(CCOCC2)C1 (stereo not given)	8.5%	-4.5%	i	-9.1%	-5.4%
CCOc1ccc(NC(=O)c2ccc3c(c2)N(C)C2CCCCCN2C3=O)cc1 (stereo not given)	-3.2%	?	?	i	?
COc1ccc(CNC(=O)C2CCCN(Cc3cccc(-c4cccs4)c3)C2)cc1 (stereo not given)	nt	?	nt	i	?
Cc1ccc(C(=O)N2CCCC3(C2)Nc2cccnc2NC3=NC2CCCC2)cc1F (stereo not given)	3.4%	?	i	-27.4%	70.8µM*
COc1ccc(CC(=O)NC2CCN(c3cc(-c4ccc(Cl)cc4)[nH]n3)C2)cc1 (stereo not given)	-30.5%	?	i	?	28.2µM*
COC1CCCN(c2cc(-c3ccc(Cl)cc3)nc3c(C)noc23)C1 (stereo not given)	1.4%[70.6 µM]	?	i	-11.8%[88.5 µM]	56.2µM*
C#CCNC(=O)[C@@H]1Cc2cn(Cc3cccnc3)c3cccc(c23)[C@H](CC(C)C)N1	-0.8%[70.6 µM]	79.4µM*	i	-21.6%[88.5 µM]	56.2µM*
CS(=O)(=O)N1CCCN(Cc2cn[nH]c2-c2cccs2)CCNC(=O)CC1c1ccccc1 (stereo not given)	4.5%	-7.8%	i	4.0%	-16.1%
CCN1c2cc(C(=O)Nc3cccc(C(F)(F)F)c3)ccc2C(=O)N2CCCCC21 (stereo not given)	0.0%	?	i	-8.6%	28.2µM*
O=C(CCc1ccc(O)cc1)N[C@H]1CC[C@H](Nc2nccc(-c3cccnc3)n2)C1	-11.8%	50.1µM*	i	-24.0%	39.8µM*
CN1CC(=O)N(C2CCNC2)Cc2c1ncnc2N1CCC(c2ccccc2)CC1 (stereo not given)	nt	3.0%	nt	-4.9%	1.8%
CNC(=O)c1cccc(-c2cnc3[nH]cc(CC(=O)Nc4ccccc4Cl)c3c2)c1	1.4%[70.6 µM]	?	?	-15.2%[88.5 µM]	89.1µM*
COc1cccc(-c2ccc(C(=O)NCCN[S+](=O)([O-])c3cccc(C(F)(F)F)c3)cc2)c1	nt	?	nt	nt	31.6µM*
COc1cccc(-c2ccc(C(=O)NCCN[S+](=O)([O-])c3ccccc3)cc2)c1	nt	?	nt	nt	44.7µM*
COc1ccc(F)cc1-c1ccc(CN2CCC(NC(=O)c3cccnc3)C2)cc1 (stereo not given)	nt	?	nt	nt	50.1µM*
CN1CC2(CCN(c3nc(-c4ccccc4)no3)CC2)CC(c2ccccc2)C1=O (stereo not given)	-29.4%	?	?	0.5%	?
c1ccc(-c2noc(-c3cncnc3Nc3ccc4c(c3)OCCO4)n2)cc1	-6.5%	-8.7%	?	-3.4%	3.7%
CC(=O)N1CCC(N2C[C@H](O)C[C@H]2c2nc(-c3cccc(C)c3)no2)CC1	-7.9%[70.6 µM]	?	20µM*	-5.6%[88.5 µM]	?
Cc1ccc(C(=O)N2CCC3(CC2)N(C)C(=O)CS3(=O)=O)cc1	-8.6%	1.4%	i	1.5%	i
Cn1cccc1CN1CCC2(CC1)CC(=O)c1ccc(Cl)cc1O2	-12.1%[70.6 µM]	?	?	i	44.7µM*
O=C1COc2ccc(Nc3ccccc3F)nc2CN1Cc1ccc(F)cc1	-17.5%[70.6 µM]	?	i	i	79.4µM*
COc1ccc(CCc2nc3nccc(-c4ccc(OC)c(OC)c4)n3n2)cc1	1.6%	?	?	-0.1%	35.5µM*
CCN1c2cc(C(=O)Nc3ccc(Oc4ccccc4)cc3)ccc2C(=O)N2CCCCC21 (stereo not given)	-8.9%	31.6µM*	i	i	?
CN1C[C@@H]2CCCN3CCC[C@@H]([C@H]23)[C@H]1CCCC(=O)NCCCN1CCc2ccccc2C1	-5.0%	?	i	?	?
SMILES	hNpr1 antagonist	NIH3T3 tox	Luciferase inh	GPT2 inh	HEK cytotox
O=C(Nc1ccc(Cl)cc1)NC1CCN(c2nccc(Nc3ccccc3Cl)n2)CC1	nt	?	nt	-1.0%	?
Cc1noc(C)c1-c1cnc2[nH]cc(CC(=O)NCc3cccnc3)c2c1	0.4%[70.6 µM]	31.6µM*	i	i	?
CCC(CC)C(=O)N1CCC(Oc2nccnc2N(C)C)C1 (stereo not given)	2.1%	-0.3%	35.5µM*	i	?
O=C(NCCc1ccc(Cl)cc1)C1CCCN(Cc2cccc(-c3ccsc3)c2)C1 (stereo not given)	nt	14.1µM*	nt	nt	22.4µM*
CN1CC(=O)N(C2CCC2)Cc2c1ncnc2N1CCC(c2ccccc2)CC1	-0.4%	?	i	i	44.7µM*
CC(C)Cn1c(=O)c(C(=O)N2CCCCC2)nc2cccnc21	nt	-18.3%[138 µM]	nt	i	3.0%[172 µM]
Cc1ncc(CN2CCC3(CC2)CCN(Cc2ccoc2)CC3CO)n1C (stereo not given)	10.1%	-15.1%	i	i[11.5 µM]	i
COc1cccc(CN(C)C(=O)c2cn(Cc3ccc(Cl)cc3)nn2)c1	-2.5%	?	i	-7.2%	?
CCNC(=O)C1C(c2cccc(NC(=O)c3ccccc3)c2)OC(=O)N1Cc1ccccc1 (stereo not given)	4.1%	-5.8%	?	2.4%	?
CCCC(=O)N1Cc2ccccc2CC2(CCCN(Cc3ccccn3)C2)C1 (stereo not given)	nt	-11.1%	nt	i	-25.8%
O=C(Nc1cccc(-c2nnc3n2CCCC3)c1)c1ccccc1Cl	0.0%	0.5%	i	0.0%	6.3%
Cc1cc(NC(=O)c2ccc3c(c2)N(C)C2CCCCN2C3=O)ccc1Cl (stereo not given)	-1.1%	-24.5%	25.1µM*	i	?
c1cc(N2CCCCC2)ccc1-c1n[nH]c(C2CCOC2)n1 (stereo not given)	-29.2%	?	6.31µM*	i	-10.6%
Cn1ncc2c(C(=O)NC3CCCCC3)cc(-c3ccc(C(F)(F)F)cc3)nc21	nt	-25.7%	nt	nt	-11.7%
CC(C)N1C[C@@H]2CN(C(=O)CCCn3ccnc3)C[C@]2(C(=O)O)C1	-1.3%	0.9%	i	-12.7%	-10.8%
COc1ccccc1C(=O)NCCNC(=O)c1cccc(-c2cc(F)ccc2OC)c1	nt	?	nt	-0.6%	?
Cc1ccc(F)cc1NC(=O)c1cc(-c2ccc[nH]2)n[nH]1	-6.9%	-29.3%	39.8µM*	i	?
